CYP2C19 act = human CYP2C19 activators, primary screen, biochemical, luminescence; Cytochrome P450 2C19 (Homo sapiens), P33261; recombinant CYP2C19, luciferin-H EGE luminescence; hits give high values; 0 = fully inhibited enzyme, 1 = untreated enzyme; activation factor at 5 µM; 96,000 tested, under 10 active;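 active = activation factor of at least 2 at 5 µM in the primary screen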
CYP2C9 activ = human CYP2C9 activators, primary screen, biochemical, luminescence | Cytochrome P450 2C9 (Homo sapiens), P11712 | recombinant CYP2C9, luciferin-H conversion; hits give high values; factor 1 = untreated enzyme, 0 = blocked | activation factor at 5 µM | hit rate 1.4% among 96,000;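 active = activation factor of 2 or more for CYP2C9 at a 5 µM dose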
Target sequence (P11712 whole entry, looked up): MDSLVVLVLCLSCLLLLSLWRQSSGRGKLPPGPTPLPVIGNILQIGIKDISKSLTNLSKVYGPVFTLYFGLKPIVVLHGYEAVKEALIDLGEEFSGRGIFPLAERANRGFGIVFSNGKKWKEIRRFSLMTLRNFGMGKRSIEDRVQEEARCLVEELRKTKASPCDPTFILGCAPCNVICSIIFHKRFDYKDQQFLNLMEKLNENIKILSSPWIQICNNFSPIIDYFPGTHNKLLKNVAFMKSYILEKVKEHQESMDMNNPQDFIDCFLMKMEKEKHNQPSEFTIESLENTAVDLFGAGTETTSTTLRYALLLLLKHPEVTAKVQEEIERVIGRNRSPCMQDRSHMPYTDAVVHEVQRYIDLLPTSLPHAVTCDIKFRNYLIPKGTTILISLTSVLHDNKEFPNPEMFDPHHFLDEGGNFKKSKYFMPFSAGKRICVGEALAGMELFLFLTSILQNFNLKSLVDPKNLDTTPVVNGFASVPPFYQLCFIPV
CYP2C9 inh = blockers of cytochrome P450 2C9 activity – biochemical, luminescence, ADME assay, primary screen. P11712. CYP2C9 Supersomes, luciferin-H conversion. inhibition, % at 5 µM. hit rate 20% among 96,000. AID 777, 2007;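 active = blocking of liver enzyme CYP2C9 beyond about 50% at 5 µM, limit read from the data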
CYP2C19 inhib = blockers of cytochrome P450 2C19 activity – biochemical, luminescence, ADME assay, primary screen. hit rate 21% among 96,000. AID 778, 2007. inhibition, % at 5 µM. CYP2C19 Supersomes, luciferin-H EGE luminescence, 30 min;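 active = CYP2C19 inhibition above a set limit at 5 µM in the primary screen, cut at about 50% in these data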
Large screens that a line does not name were inactive. In the library only some 31% were active in any assay of this set; here they are far more common.

COc1ccc(-c2nnc(SCC(=O)c3cc(C)n(Cc4cccs4)c3C)o2)cc1	CYP2C9 inh 78, CYP2C19 inhib 80
CNc1nc(C)cc(C)c1S(=O)(=O)c1ccc(C)cc1	CYP2C9 activ 3.6, CYP2C19 inhib 82.1
COC(=O)c1cccnc1NC(=S)NNC(=O)c1ccncc1	CYP2C19 inhib 84.1
CCCCNC(=O)c1onc(CSc2cc(C)cc(C)c2)c1C(=O)O	CYP2C9 inh 73
COc1ccc2sc(N3C(=O)C4CC=C(C)CC4C3=O)nc2c1 (stereo not given)	CYP2C9 inh 79.7, CYP2C19 inhib 61.0
O=C(NCCOc1cccc(Oc2ccccc2)c1)c1cc(-n2cnnc2)ccc1Cl	CYP2C9 inh 56, CYP2C19 inhib 69
CC1CCN(c2nc3ccccc3nc2N2CCC(C)CC2)CC1	none
COc1ccc2c(c1)nc1n2CN(CC2CCCO2)CN1Cc1ccccc1 (stereo not given)	none
COc1ccc(S(=O)(=O)NC(CC(=O)NCCc2ccc(OC)c(OC)c2)c2ccco2)cc1 (stereo not given)	none
CC1(C)CC2(CCO1)CNC(=O)O2 (stereo not given)	none
Cc1ccc(S(=O)(=O)N2CCCC2C(=O)O)cc1 (stereo not given)	none
O=C(CCC1CCCCC1)Nc1c2c(nn1-c1ccc(F)cc1)CS(=O)C2 (stereo not given)	CYP2C19 inhib 98
Cc1csc2nc(CCNS(=O)(=O)c3ccc4c(c3)OCCO4)cn12	CYP2C19 inhib 61.5
CCc1ccc(NC(=O)CSc2nnc(-c3ccccn3)n2C)cc1	CYP2C9 inh 72, CYP2C19 inhib 67
Cc1ccc(S(=O)(=O)N2CCC(C(=O)N3CCC[C@H]3C(=O)NCc3ccco3)CC2)cc1	none
OC(c1cccc(OCc2ccccc2)c1)c1nnc(-c2ccccc2)o1 (stereo not given)	none
CC(=O)Nc1ccc(C(=O)CS(=O)(=O)c2ccc(C)cc2)cc1	CYP2C9 inh 59
CCC1CCCCN1c1nc(-c2cccc(OC)c2O)nc2ccccc12 (stereo not given)	CYP2C9 inh 82.6
Cc1cc(C)c[n+](-c2nc3ccccc3nc2C(=C=[N-])C#N)c1	none
CCOC(=O)c1c(NC(=O)CSc2nnnn2C)sc(C)c1-c1ccc(C)cc1	CYP2C9 inh 76.3
COc1ccc(C(=O)n2nnc3ccccc32)cc1Br	none
COc1ccccc1-n1cnc2cc(NCc3ccco3)ccc21	CYP2C9 activ 2, CYP2C19 inhib 93
CCOC(=O)c1c(N)sc(C(=O)Nc2ccc3c(c2)OCO3)c1C	CYP2C9 inh 84.4, CYP2C19 inhib 97.6
COc1ccc(C(=O)CSc2nnc(C(CO)NC(=O)c3ccc(OC)cc3)n2C)cc1 (stereo not given)	CYP2C9 inh 71.4
Cc1cc(NC(=O)c2ccccc2F)n(-c2nc3ccccc3[nH]2)n1	none
Cc1cc(OCC(=O)NCc2nc(-c3ccccc3)no2)c(C)cc1Br	none
O=C(Nc1c(C(=O)Nc2ccccc2)cnn1-c1ccccc1)c1ccco1	none
CC(Oc1ccc(Cl)cc1)c1ccnn1S(=O)(=O)c1ccccc1 (stereo not given)	CYP2C19 inhib 82.1
Clc1ccc(-c2nc(NCCN3CCOCC3)c3ccccc3n2)cc1	CYP2C9 inh 50.4
CC(C)(C)c1ccc(S(=O)(=O)N2C=CC(C(F)(F)F)=NCC2)cc1	CYP2C19 inhib 86
O=C(NCc1ccco1)C(c1cccnc1)N(C(=O)Cn1nnc2ccccc21)c1ccc(F)cc1 (stereo not given)	none
Cc1ccc(C)n1-c1ccc(-c2nnco2)cc1	none
COc1ccccc1C(=O)O/N=C(/C)c1ccc(N2C(=O)C3CCCCC3C2=O)cc1 (stereo not given)	CYP2C9 activ 3.3, CYP2C19 inhib 54
COC(=O)c1sc(N)c(C(=O)OC)c1CSc1nnnn1C	CYP2C9 inh 55, CYP2C19 inhib 92
COc1ccc(OCc2nnc(SC(C)C(=O)Nc3nccs3)n2-c2ccccc2)cc1 (stereo not given)	CYP2C9 inh 60
COc1ccc2c(c1)c(CC(=O)Nc1ccc(C)cc1)c(C)n2C(=O)c1ccc(Cl)cc1	CYP2C9 inh 88.6, CYP2C19 inhib 68.8
Cc1ccc2[nH]c(=O)c3cc(C(=O)N4CCN(C(=O)c5ccco5)CC4)sc3c2c1	none
CCC1(C)Cc2c(sc3c2c(=O)n(C)c2nnc(SCc4ccccc4)n32)CO1 (stereo not given)	none
Cc1cc(C(=O)COC(=O)c2ccc3c(c2)OCO3)c(C)n1Cc1cccs1	none
Cc1cc(C)cc(OCC(=O)NC2=NCCS2)c1	CYP2C9 activ 2.3
COc1cccc(C2CC(c3ccc(C)cc3)n3ncnc3N2)c1 (stereo not given)	CYP2C9 inh 63, CYP2C19 inhib 97
CC(C)(C)n1nnnc1CN(Cc1cccnc1)Cc1ccccc1Cl	CYP2C19 inhib 88
CCOc1ccc(S(=O)(=O)NCc2csc(C)n2)cc1	none
Cc1cc(NCCN(C)C)n2nc(-c3cccs3)cc2n1	none
CCOC(=O)N1CCN(C(=O)c2ccc3nc(N4CCCCC4)sc3c2)CC1	none
C=C(C)CSc1nc2nc(C)c(Br)cc2[nH]1	CYP2C19 inhib 55
Cc1cc(=O)oc(C)c1C(=O)NCCNC(=O)c1c(C)cc(=O)oc1C	none
COc1ccc(CCCNC(=O)CC#N)cc1OC	none
Cc1ccc(NC2CC(=O)N(Cc3ccccc3)C2=O)cc1 (stereo not given)	CYP2C19 inhib 67.9
Cc1cccc(C)c1OCC(=O)N/N=C/c1ccc2c(c1)OCO2	none
CN(CC(=O)NCc1ccncc1)S(=O)(=O)c1ccc(F)cc1	CYP2C9 inh 82, CYP2C19 inhib 91
O=C(Nc1nnc(Cc2ccccc2)s1)c1cccs1	none
CN(c1nc2c(c(=O)n(C)c(=O)n2C)n1CC(=O)c1ccccc1)C1CCCCC1	CYP2C9 inh 66
CC(=O)c1ccc(N2CCN(C(=O)c3ccc(NC(=O)C4CCCO4)cc3)CC2)cc1 (stereo not given)	none
C/C(=N\NC(=O)c1cccc(F)c1)c1ccc(Br)s1	none
O=C(Cc1ccc(-n2cnnn2)cc1)NC12CC3CC(CC(C3)C1)C2	none
CCOC(=O)CC1=C(C(=O)OCC)C(c2cc(OC)c(OC)cc2OC)C(C#N)=C(N)O1 (stereo not given)	none
CCOC(=O)c1[nH]c2ccc(OC)cc2c1NC(=O)c1ccc2c(c1)OCO2	CYP2C19 inhib 62
COc1ccc(F)cc1S(=O)(=O)N1CCC(C(N)=O)CC1	CYP2C9 activ 2.4
c1ccc2c(c1)[nH]c1c(N3CCOCC3)ncnc12	CYP2C9 inh 52
CC(C)C(CCN1C(=O)CCC1=O)C1CCOC(C)(C)C1 (stereo not given)	none
CCCC(C(=O)c1ccccc1)n1cncn1 (stereo not given)	none
O=C1CCCc2ccccc2N1Cc1ccc(Cl)cc1	CYP2C9 inh 68.5, CYP2C19 inhib 91.0
Cc1sc2ncnc(SCC(=O)c3ccc(Cl)s3)c2c1C	none
C=CCn1c(SC(C)CC)nc(O)cc1=O (stereo not given)	CYP2C19 inhib 98

Source: PubChem
